Assay outcomes as filed in PubChem BioAssay.
hcDAF12 agonist: activators of H. contortus DAF-12 nuclear receptor; HEK293 hcDAF-12 lit1-tk-luc reporter, luminescence; 0% DMSO, 100% Δ7-dafachronic acid; activation, % at 6.8 µM; actives 1.4% (n = 370,000);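 active = activation above the mean of all tested compounds plus 3 SD, cut at about 5.5% in these data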;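 note: 100% = response to 3 µM Δ7-dafachronic acid high control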
hgDAF12 agonist: agonists of H. glycines DAF-12 nuclear receptor. HEK293 GAL4-hgDAF12 UAS-luciferase reporter, agonist luminescence; normalized to butyrate control. activation, % at 6.8 µM. actives 1.8% (n = 370,000). AID 687014;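 active = activation above a cutoff set at the mean of all screened compounds plus 3 SD, cut at about 10% in these data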;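 note: 0% = DMSO wells and 100% = sodium butyrate wells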
ssDAF-12 act: S. stercoralis DAF-12 activation, primary screen; actives 1% (n = 370,000); AID 652126; HEK293 ssDAF-12/GRIP1 lit1-tk-luc reporter, luminescence; % of 3 µM dafachronic acid response; activation, % at 6.8 µM;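 active = activation above the mean over all tested compounds plus 3 SD, cut at about 0.9% in these data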;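 note: 0% = DMSO-only wells and 100% = 3 µM delta7-dafachronic acid wells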
SMARCA2 activ: increases SMARCA2 function in MMTV reporter cells | actives 1% (n = 370,000) | activation, % at 9.1 µM | MG213 cells, MMTV-luciferase reporter, dexamethasone, overnight; in the data active = activation above about 7.8%;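 note: 0% = vehicle wells and 100% = reference activator wells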
DAX1 inh-1: NR0B1 (DAX1) inhibition. inhibition, % at 6.75 µM. AID 504766. HEK293 Gal4-DAX1 luciferase reporter, luminescence. actives 0.99% (n = 340,000). P51843;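 active = inhibition above the mean over all tested compounds plus 3 SD, cut at about 4.2% in these data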;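 note: 0% = DAX1-transfected cells with DMSO and 100% = empty-vector control cells with DMSO; inhibition shows as a rise in luminescence from relieved DAX1 repression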
Target sequence (P51843 207-470 limits assumed): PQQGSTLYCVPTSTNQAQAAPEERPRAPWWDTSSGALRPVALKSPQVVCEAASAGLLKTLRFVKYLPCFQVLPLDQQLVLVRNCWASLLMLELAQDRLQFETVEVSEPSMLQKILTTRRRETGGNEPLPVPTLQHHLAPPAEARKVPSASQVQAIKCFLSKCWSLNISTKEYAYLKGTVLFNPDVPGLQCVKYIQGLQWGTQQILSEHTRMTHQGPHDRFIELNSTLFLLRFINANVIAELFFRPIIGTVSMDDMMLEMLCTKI
DAX1 inh-2: inhibitors of DAX1 repression of SF-1 activated StAR promoter | HEK293T StAR-luciferase reporter, SF-1/DAX-1 repression relief | inhibition, % at 6.8 µM | actives 1.1% (n = 370,000);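 active = inhibition above the mean over all tested compounds plus 3 SD, cut at about 3.6% in these data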;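 note: 0% = DAX-1 cells with DMSO and 100% = cells lacking DAX-1 with DMSO; higher inhibition means more luminescence from relief of DAX-1 repression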
An asterisk follows results filed as active; x = no result shown. Sampled rows, rich in hits. Any-hit rate of the full collection: about 4.8%.

SMILES	hcDAF12 agonist	hgDAF12 agonist	ssDAF-12 act	SMARCA2 activ	DAX1 inh-1	DAX1 inh-2
CC(C)NC(=O)c1ccc(NC(=O)CC2SC(N3CCCC3)=NC2=O)cc1 (stereo not drawn)	0	2	-2	-2	0	-1
C[n+]1c(/C=C/c2ccc(O)cc2)ccc2ccccc21	5	10	-1	2	0	1
CN(Cc1ccco1)C(=O)[C@@H](Cc1ccccc1)NC(=O)[C@H]1O[C@@H](n2ccc(=O)[nH]c2=O)[C@H](O)[C@@H]1O	0	-2	-2	1	x	1
C[C@H]1CCC/C=C/[C@@H]2C[C@H](O)C[C@H]2[C@H](O)[C@H](S(=O)c2ccc(O)cc2)CC(=O)O1 (stereo partly drawn)	-2	-8	-2	-8	-3	6.3*
Cc1nc(Nc2ccc(F)cc2)nc(Nc2ccc(F)cc2)c1[N+](=O)[O-]	-1	1	-1	0	4.7*	1
COc1ccc(NC(=O)CCC(=O)N/N=C/c2ccncc2)cc1	0	-1	-1	-2	5.5*	0
c1ccc(-c2ccc(C3=Nn4c(nnc4-c4ccccn4)SC3)cc2)cc1	-3	0	-1	-4	x	-1
CCCCCc1ccc(-c2n[nH]c(=O)c3ccccc23)cc1	1	10	-2	-2	x	0
COc1ccc(C2C(C(=O)N3CCC(C)CC3)CC(=O)N2c2ccc(OC)cc2)cc1 (stereo not drawn)	-2	0	-1	-3	x	-1
OC(c1ccccc1)(c1ccccc1)C1CCN(CCCNc2ccccc2F)CC1	1	1	0	-1	x	1
Cc1cc(C)c2c(N)c(C(=O)Nc3ccccc3F)sc2n1	2	11*	-1	3	5.3*	2
CC(C)[C@H](NC(=O)N1CC(=O)Nc2ccccc21)C(=O)N[C@@H](Cc1ccccc1)C(=O)O	0	3	-2	4	7.0*	2
CCC(=O)c1ccc(OCC(=O)OCC(=O)Nc2cccc(S(=O)(=O)N3CCOCC3)c2)cc1	-2	2	-1	7.8*	1	3
N#Cc1ccccc1OCC(=O)NCC1(N2CCCCC2)CCCCC1	3	9	1.5*	3	0	1
COc1ccc(N=Cc2c(O)n(-c3cccc(C)n3)c(=O)c3ccccc23)c(OC)c1	-1	0	-2	0	5.2*	0
O=C(COC(=O)C1CCC1)c1c[nH]c2ccccc12	4	0	0	2	1	1
CCC(c1nnc(SCC(=O)NCCc2ccc(OC)c(OC)c2)n1Cc1ccccc1)N(C)C (stereo not drawn)	0	-1	1.2*	-1	3	0
CCC(C(=O)Nc1cnccn1)c1ccccc1 (stereo not drawn)	-1	4	-1	-1	-1	0
NC(=S)c1ccc(OCCCc2ccccc2)cc1	2	12*	-1	6	3	1
Cc1cc(C(=O)Nc2sccc2C#N)c2ccccc2n1	5.9*	-1	1	-1	-1	0
O=c1c(-c2ccccc2)nc2ccccc2n1C(c1ccccn1)c1nc2ccccc2[nH]1 (stereo not drawn)	-1	0	-1	1	x	2
NCCOc1cnn(-c2ccccc2Cl)c(=O)c1Cl	2	1	1.0*	-2	3	0
Nc1[nH]c(C(=O)c2ccccc2)c(-c2ccc(O)cc2)c1C(=O)NCCc1c[nH]c2ccccc12	-1	-3	-2	x	x	x
CCOc1ccc(NC(=S)NN2C(C)CCCC2C)cc1 (stereo not drawn)	3	-2	-1	-3	0	0
O=S1(=O)N[C@@H](Cc2ccccc2)COc2cc(N3CCCCC3)ccc21	-1	0	0	-2	x	0
SMILES	hcDAF12 agonist	hgDAF12 agonist	ssDAF-12 act	SMARCA2 activ	DAX1 inh-1	DAX1 inh-2
C=C(C)C#CCNCc1ccccc1	1	3	-1	-3	x	0
CCc1ccc(C(=O)/C=C/Nc2ccc(S(=O)(=O)Nc3onc(C)c3C)cc2)cc1	2	11*	0	2	0	1
CC(Oc1ccc2c3c(c(=O)oc2c1)CCC3)C(=O)NCC1CCC(C(=O)O)CC1 (stereo not drawn)	0	-1	0	2	4.7*	1
CCOc1cc(OCC)cc(C(=O)N2CCC[C@@H]2C(=O)N2CCC[C@@H]2C(=O)NCc2cccc(OC)c2)c1	-1	2	-1	-6	x	0
Cc1cc(C)nc(/N=C(\N)N2CCc3ccccc32)n1	1	11*	-1	6	1	1
CC1COCC(C)N1S(=O)(=O)c1ccc2c(c1)CCN2C(=O)C1CCC1 (stereo not drawn)	0	0	-1	-4	x	-1
Fc1ccc(Cc2nnc(-c3cccs3)o2)cc1	0	7	-1	1	4.3*	0
COc1ccc(OC)c(S(=O)(=O)N2CCCCC2C(=O)N2CCN(c3ccc(F)cc3)CC2)c1 (stereo not drawn)	-3	-3	-2	-3	x	-2
COc1ccccc1Cc1c(-c2ccco2)nc2c3ccccc3ccn12	5.7*	7	1	6	x	1
CC(C)(C)NC(=O)C(c1ccnc2ccccc12)n1c(=O)c(-c2ccco2)nc2ccccc21 (stereo not drawn)	3	-1	0	-1	x	4.0*
Cc1cccc(-c2cccc3c4c([nH]c23)[C@@H]2C[C@H]3[C@@H](CN2CC4)[C@H](C)ON3C)c1	2	0	-1	-3	x	-1
CCCc1cc(C(=O)NCCc2ccccc2)no1	4	11*	-1	2	0	4
CCc1ccc(C(=O)Nn2c(C)nc3ccccc3c2=O)cc1	3	-2	1.0*	1	2	0
Cc1ccc2nc(-c3ccc(SCC(=O)Nc4nc(C)cs4)nc3)[nH]c2c1	5	8	0	7	2	2
COc1cccc(C(=O)N2CCC(Oc3cccnc3)CC2)c1	-1	-4	-1	-1	x	1
O=C(c1cccc(Br)c1)c1coc2ccc(O)cc12	4	13*	0	4	1	1
CC(c1nc2ccccc2[nH]1)N(C(=O)C1=NNC(=O)CC1)c1ccccc1 (stereo not drawn)	4	1	1.4*	-2	x	2
Oc1ccc(/C=N/Nc2ncnc3c2ncn3Cc2ccccc2)cc1O	-2	1	1.3*	0	0	0
O=C1COc2ccccc2C(c2nnnn2Cc2ccccc2)N1Cc1cccs1 (stereo not drawn)	-2	1	1	-3	x	0
CCN(CC)c1cc2c(c3c1ccn3C)C1CCC2O1 (stereo not drawn)	-2	-2	0.9*	1	x	0
Cc1ccsc1C=Nn1c(-c2n[nH]c3c2CCC3)n[nH]c1=S	0	0	-1	-7	x	0
